From PubChem BioAssay
“And” between values parts separate entries of the source, which are not always exact repeats. Equal entries are not always repeated. The source made the active and inactive calls. Cut-off read from the data, not from the text of the source, unless noted: active = inhibition above about 80%; inactive = the rest.

Assays:
[1] = stimulators of nuclear beta-catenin in C2C12, primary screen, imaging, WNT3A-conditioned medium, mouse C2C12, NPC library (AID 1117326; in the data active = nuclear beta-catenin stimulation mostly above about 4.2%, no sharp cut-off; inactive = mostly below about 10%); conditions: stronger effect = higher value
[2] = stimulators of insulin release from INS-1E, primary screen, cell-based, 5 mM glucose, NPC library (AID 1117329;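 active = compound raises insulin release from rat beta cells at 5 mM glucose, no numeric limit stated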); conditions: rat INS-1E insulin secretion, at 10 µM, stronger effect = higher value
[3] = growth inhibition of GSK3B-pretreated HCT116 cells – cell-based, CellTiter-Glo, 0.2 to 20 µM (AID 1117336;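 active = compounds lowering colon cancer cell viability after pretreatment blocking the GSK3B kinase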); conditions: HCT116 viability after GSK3B inhibitor, at 20 µM, stronger effect = higher value
[4] = inhibition of endothelial tube formation, primary screen, imaging, VEGF stimulated, CD31 staining, tube area, NPC library (AID 1117340;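 active = compound that reduces growth-factor-driven endothelial tube area in a mixed cell culture, no cutoff stated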); conditions: VEGF-stimulated ADSC/ECFC co-culture, at 10 µM, stronger effect = higher value
[5] = glucagon-like peptide 1 release enhancers, primary assay, NCI-H716 cell line, NPC library (AID 1117341;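 active = compound raises GLP1 secretion from the human gut endocrine cells, with no numeric limit stated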); conditions: NCI-H716 cells, at 10 µM, stronger effect = higher value
[6] = HCT116 colon cancer cell growth inhibition, primary screen, CellTiter-Glo luminescence, NPC library (AID 1117342;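 active = compounds that lower survival of HCT116 colon cancer cells in the luminescence readout, no numeric limit stated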); conditions: at 20 µM (top of the series)
[7] = CellTiter-Glo luminescent readout of SW480 viability loss, NPC library primary (AID 1117343;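 active = compounds that lower viability of the colon cancer cells in the luminescence readout, with no numeric limit stated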); conditions: CellTiter-Glo luminescence; at 20 µM (top of the series) unless noted
[8] = decreased DLD-1 cellular survival, CellTiter-Glo luminescent readout, NPC compound collection, primary HTS (AID 1117346;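 active = compounds that lower survival of DLD-1 colon cancer cells in the luminescence readout, no cutoff given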); conditions: DLD-1 viability, CellTiter-Glo luminescence; at 20 µM (top of the series)
[9] = differential killing of epithelial or mesenchymal cells, primary screen, imaging, PC-3E GFP, TEM4-18 mCherry, co-culture (AID 1345086;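 active = compounds killing one labelled cell type while sparing the other, by normalised counts and ratio limits, not self-fluorescent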;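 for all read-outs here: cells exposed to compound for 72 h before imaging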;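 for red/green cell ratio (normalised): normalised mesenchymal count divided by normalised epithelial count so high means epithelial killing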); conditions: imaging cell counts, at 1 µM; for red/green cell ratio (normalised): actives lie on both sides, counts scaled to control wells, 1 = unselective
[10] = sensitizers of A549 cells to miR-34 induction, primary screen, imaging, A549 dox-inducible miR-34, nuclei and caspase counts (AID 1347080;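 active = compounds whose cell count with miR-34 switched on is under 0.7 times the count with it off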); conditions: A549 miR-34 inducible, Hoechst nuclei count, 48 h
[11] = survival rescue of mitochondrial mutant cells in low glucose, primary screen, MELAS cybrids, Rieske KO mouse fibroblasts, CellTiter-Glo (AID 1508586;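 active = mean z-score across replicates of 1.96 or higher in either the MELAS or the Rieske mutant cell line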;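 note: z relative to plate mean and SD of compound and empty wells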)
[12] = LFS_MB_P medulloblastoma growth inhibition, cell-based, chromothripsis tumors, cisplatin or BGB combos (AID 1671449); conditions: LFS_MB_P medulloblastoma cells;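 note: cells exposed for 96 hours; 0% = vehicle DMSO and 100% = killing by high DMSO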
[13] = HDN33 neuroblastoma growth inhibition, cell-based, chromothripsis tumors, cisplatin or BGB combos (AID 1671450); conditions: HDN33 neuroblastoma cells, stronger effect = higher value;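 note: cells exposed to compound for four days; 0% = vehicle DMSO and 100% = cell killing by high DMSO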
[14] = ICB984 medulloblastoma cell growth inhibition, synergistic combos for chromothripsis tumors, cisplatin or BGB combos (AID 1671451; call rule not given here;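 note: cells exposed for 96 hours before readout; 0% = vehicle DMSO and 100% = killing by high DMSO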); conditions: ICB984 medulloblastoma cells, drug combinations, stronger effect = higher value
[15] = HTB85 osteosarcoma cell growth inhibition, synergistic combos for chromothripsis tumors, BGB or cisplatin IC20 combos (AID 1671453); conditions: HTB85 osteosarcoma cells, drug combinations, stronger effect = higher value;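 note: cells exposed for 96 hours before readout; 0% = vehicle DMSO and 100% = high DMSO killing control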
[16] = MDA-MB-436 breast carcinoma cell growth inhibition, synergistic combos for chromothripsis tumors, BGB or cisplatin combos (AID 1671458; call rule not given here;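 note: cells exposed for 96 hours; 0% = vehicle DMSO and 100% = killing by high DMSO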); conditions: MDA-MB-436 breast carcinoma growth inhibition, drug combinations, stronger effect = higher value
[17] = hESC survival regulators, cell-based (AID 493140; call rule not given here;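 note: cells exposed to compounds for four days before counting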); conditions: human embryonic stem cell survival screen; stronger effect = higher value
[18] = liver-stage malaria parasite growth inhibition, primary screen, cell-based, HepG2, luciferase luminescence, HepG2 viability (AID 624349; in the data active = parasite load remaining mostly below about 12%, no sharp cut-off; inactive = mostly above about 10%;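 note: 100% = mean of DMSO negative control wells on the same plate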); conditions: P. berghei liver stage in HepG2, luciferase luminescence, concentration not given here; parasite load remaining: stronger effect = lower value; viability: measured here: HepG2 viability without parasites
[19] = measured here: epithelial PC-3E GFP cell survival
[20] = measured here: mesenchymal TEM4-18 mCherry cell survival
[21] = stronger effect = lower value, cell number ratio, induced over uninduced
[22] = measured here: relative caspase fold change +Dox/-Dox
[23] = measured here: total cells with miR-34 induction, stronger effect = lower value
[24] = measured here: total cells without miR-34 induction
[25] = at 0.5 µM, stronger effect = higher value
[26] = measured here: combination with BGB IC20, at 0.005 µM
[27] = measured here: combination with BGB IC40, at 0.005 µM
[28] = measured here: combination with BGB IC40, at 0.05 µM
[29] = measured here: combination with cisplatin, at 0.5 µM, stronger effect = higher value
[30] = measured here: combination with cisplatin, at 5 µM, stronger effect = higher value
[31] = measured here: with BGB IC20 combination, at 0.5 µM
[32] = measured here: with cisplatin IC20 combination, at 0.5 µM
[33] = measured here: 5 uM single agent, at 5 µM
[34] = measured here: with BGB IC20, at 0.5 µM
[35] = measured here: with BGB IC20, at 5 µM
[36] = measured here: with cisplatin IC20, at 0.5 µM
[37] = measured here: with cisplatin IC20, at 5 µM
[38] = measured here: BGB combination, at 0.5 µM
[39] = measured here: BGB combination, at 5 µM
[40] = measured here: cisplatin combination, at 0.5 µM
[41] = measured here: cisplatin combination, at 5 µM

CNC1CCCN(c2c(F)cc3c(=O)c(C(=O)O)cn(C4CC4)c3c2OC)C1 (stereo unspecified)
nuclear beta-catenin stimulation ([1]; at 10 µM): -0.1% (inactive) | nuclear beta-catenin stimulation ([1]; stimulation, at 2 µM): 0% | insulin secretion stimulation [2]: 5.75% (inactive) | viability decrease [3]: 42.9% (inactive) | tube area decrease [4]: -9% (inactive) | GLP1 secretion stimulation [5]: 1.4% (inactive) | inhibition of viability [6]: 10.1% (inactive) | viability decrease (inhibition) [7]: 6% (inactive) | viability decrease (inhibition) [8]: -25.9% (inactive) | red/green cell ratio (normalised) [9]: 1.13 (inactive) | normalised cell number [9, 19]: 1.05 | normalised cell number [9, 20]: 1.18 | fold change [10, 21]: 0.938 (inactive) | fold change [10, 22]: 0.74 | cell count [10, 23]: 8330 | cell count [10, 24]: 8880 | z-score ([11]; MELAS cybrid survival, CellTiter-Glo 48 h, stronger effect = higher value): -0.145 (inactive) | z-score ([11]; Rieske KO mouse fibroblast survival, CellTiter-Glo 72 h): 0.59 | inhibition [12, 25]: 6.49% (inactive) | inhibition [12, 26]: -28.5% | inhibition [12, 27]: -37.4% | inhibition [12, 28]: -26.1% | inhibition [12, 29]: 1.25% | inhibition [12, 30]: -35.3% | inhibition ([13]; BGB combo, at 5 µM): -29.7% | inhibition ([13]; at 0.5 µM): -41% (inactive) | inhibition ([13]; cisplatin combo, at 5 µM): -60.5% | inhibition [13, 31]: -39.7% | inhibition [13, 32]: -37.4% | inhibition ([13]; single agent, at 5 µM): -52% | inhibition ([14]; BGB IC20 combo, at 0.005 µM): -26.8% | inhibition ([14]; BGB IC40 combo, at 0.005 µM): -20.1% | inhibition ([14]; BGB IC40 combo, at 0.05 µM): -26.3% | inhibition ([14]; at 0.5 µM): -21.9% (inactive) | inhibition ([14]; cisplatin combo, at 0.05 µM): -26.3% | inhibition ([14]; cisplatin combo, at 0.5 µM): -35.1% | inhibition ([14]; cisplatin combo, at 5 µM): -31.2% | inhibition [14, 33]: -13.6% | inhibition ([15]; at 0.5 µM): -23.2% (inactive) | inhibition [15, 34]: -35.9% | inhibition [15, 35]: -27.5% | inhibition [15, 36]: -20.5% | inhibition [15, 37]: -18.5% | inhibition ([15]; single agent, at 5 µM): -28.7% | inhibition ([16]; at 0.5 µM): -22.5% (inactive) | inhibition [16, 38]: -19.9% | inhibition [16, 39]: -19.5% | inhibition [16, 40]: -36.1% | inhibition [16, 41]: -11.6%

O=C(O)[C@H](O)[C@@H](O)[C@H](O[C@@H]1O[C@H](CO)[C@H](O)[C@H](O)[C@H]1O)[C@H](O)CO
survival [17]: 11.8 (inactive) | parasite load remaining [18]: 68% (inactive) and 86.7% (inactive) | viability [18]: 96.5% and 74.2% | nuclear beta-catenin stimulation ([1]; at 10 µM): -1.5% (inactive) | nuclear beta-catenin stimulation ([1]; stimulation, at 2 µM): -0.6% | insulin secretion stimulation [2]: 5.9% (inactive) | viability decrease [3]: 94.4% (active) | tube area decrease [4]: -14.9% (inactive) | GLP1 secretion stimulation [5]: -3.6% (inactive) | inhibition of viability [6]: 93% (active) | viability decrease (inhibition) [7]: 94% (active) | viability decrease (inhibition) [8]: 99.7% (active) | red/green cell ratio (normalised) [9]: 1.06 (inactive) | normalised cell number [9, 19]: 1.17 | normalised cell number [9, 20]: 1.23 | fold change [10, 21]: 0.847 (inactive) | fold change [10, 22]: 1.47 | cell count [10, 23]: 8980 | cell count [10, 24]: 10600

CN1CCN(c2c(F)cc3c(=O)c(C(=O)O)cn4c3c2OCN4C)CC1
nuclear beta-catenin stimulation ([1]; at 10 µM): -0.6% (inactive) | nuclear beta-catenin stimulation ([1]; stimulation, at 2 µM): -2.1% | insulin secretion stimulation [2]: -0.9% (inactive) | viability decrease [3]: 7.3% (inactive) | tube area decrease [4]: -6.4% (inactive) | GLP1 secretion stimulation [5]: -0.1% (inactive) | inhibition of viability [6]: 1.5% (inactive) | viability decrease (inhibition) [7]: -15.8% (inactive) | viability decrease (inhibition) [8]: -5% (inactive) | red/green cell ratio (normalised) [9]: 0.85 (inactive) | normalised cell number [9, 19]: 1.17 | normalised cell number [9, 20]: 1 | inhibition [12, 25]: -17.7% (inactive) | inhibition [12, 26]: -16.9% | inhibition [12, 27]: -17.4% | inhibition [12, 28]: -36.9% | inhibition [12, 29]: -51.4% | inhibition [12, 30]: -32.3% | inhibition ([13]; BGB combo, at 5 µM): 5.71% | inhibition ([13]; at 0.5 µM): -7.25% (inactive) | inhibition ([13]; cisplatin combo, at 5 µM): -1.82% | inhibition [13, 31]: 5.2% | inhibition [13, 32]: -12.1% | inhibition ([13]; single agent, at 5 µM): -9.4% | inhibition ([14]; BGB IC20 combo, at 0.005 µM): 9.65% | inhibition ([14]; BGB IC40 combo, at 0.005 µM): -1.21% | inhibition ([14]; BGB IC40 combo, at 0.05 µM): 1.28% | inhibition ([14]; at 0.5 µM): -28.8% (inactive) | inhibition ([14]; cisplatin combo, at 0.05 µM): -1.48% | inhibition ([14]; cisplatin combo, at 0.5 µM): -25.3% | inhibition ([14]; cisplatin combo, at 5 µM): -7.68% | inhibition [14, 33]: -17.3% | inhibition ([15]; at 0.5 µM): -12.7% (inactive) | inhibition [15, 34]: -22.2% | inhibition [15, 35]: -21.7% | inhibition [15, 36]: -26.4% | inhibition [15, 37]: -29.4% | inhibition ([15]; single agent, at 5 µM): -8.81% | inhibition ([16]; at 0.5 µM): -16.5% (inactive) | inhibition [16, 38]: -13.3% | inhibition [16, 39]: -9.95% | inhibition [16, 40]: -29.6% | inhibition [16, 41]: -33.2%
